DAX1 inh-1: inhibits human nuclear receptor DAX1 | HEK293 Gal4-DAX1 luciferase reporter, luminescence | inhibition, % at 6.75 µM | hit rate 0.99% among 340,000;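 active = inhibition above the mean over all tested compounds plus 3 SD, cut at about 4.2% in these data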;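 note: 0% = DAX1-transfected cells with DMSO and 100% = empty-vector control cells with DMSO; inhibition shows as a rise in luminescence from relieved DAX1 repression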
Target sequence (P51843 207-470 limits assumed): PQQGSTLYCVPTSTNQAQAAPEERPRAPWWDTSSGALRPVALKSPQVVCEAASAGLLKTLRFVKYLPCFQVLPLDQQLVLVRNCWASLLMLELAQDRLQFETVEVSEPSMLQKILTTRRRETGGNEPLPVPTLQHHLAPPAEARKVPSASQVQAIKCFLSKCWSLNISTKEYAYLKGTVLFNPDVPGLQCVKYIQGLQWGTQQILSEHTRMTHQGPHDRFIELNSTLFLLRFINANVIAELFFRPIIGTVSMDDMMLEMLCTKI
ssDAF12 agonist: S. stercoralis DAF-12 activation, primary screen. hit rate 1% among 370,000. activation, % at 6.8 µM. HEK293 ssDAF-12/GRIP1 lit1-tk-luc reporter, luminescence; % of 3 µM dafachronic acid response;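 active = activation above the mean over all tested compounds plus 3 SD, cut at about 0.9% in these data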;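 note: 0% = DMSO-only wells and 100% = 3 µM delta7-dafachronic acid wells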
hcDAF-12 act: H. contortus DAF-12 activation, primary screen. HEK293 hcDAF-12 lit1-tk-luc reporter, luminescence; 0% DMSO, 100% Δ7-dafachronic acid. activation, % at 6.8 µM. hit rate 1.4% among 370,000. AID 652067;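 active = activation above the mean of all tested compounds plus 3 SD, cut at about 5.5% in these data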;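 note: 100% = response to 3 µM Δ7-dafachronic acid high control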
DAX1 inh-2: blocks DAX1 repression of SF-1 activated StAR promoter | HEK293T StAR-luciferase reporter, SF-1/DAX-1 repression relief | inhibition, % at 6.8 µM | hit rate 1.1% among 370,000;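 active = inhibition above the mean over all tested compounds plus 3 SD, cut at about 3.6% in these data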;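 note: 0% = DAX-1 cells with DMSO and 100% = cells lacking DAX-1 with DMSO; higher inhibition means more luminescence from relief of DAX-1 repression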
hgDAF12 agonist: activates the H. glycines DAF-12 receptor ligand-binding domain; HEK293 GAL4-hgDAF12 UAS-luciferase reporter, agonist luminescence; normalized to butyrate control; activation, % at 6.8 µM; hit rate 1.8% among 370,000; AID 687014;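 active = activation above a cutoff set at the mean of all screened compounds plus 3 SD, cut at about 10% in these data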;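 note: 0% = DMSO wells and 100% = sodium butyrate wells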
An asterisk follows results filed as active; nt = no result given. This is a sample that favours compounds with a hit; in the whole collection about 4.1% have one here.

SMILES | DAX1 inh-1 | ssDAF12 agonist | hcDAF-12 act | DAX1 inh-2 | hgDAF12 agonist
Cc1cc(NC(=O)CSc2nnc(-c3ccncc3)n2C)n(-c2ccccc2)n1 | 6.0* | -1.5 | -1.1 | 0.4 | -1.4
Cc1cnc(C(=O)NCCc2ccc(Cl)cc2)cn1 | -0.1 | -0.6 | 0.9 | 4.0* | 6.5
O=C(Nc1nccs1)c1sc2cc(Cl)ccc2c1Cl | 0.9 | 1.4* | 2.3 | 0.6 | 4.8
Cc1ccc(C(=O)N/N=C/c2ccoc2)cc1C | 0.5 | -1.0 | 1.0 | 0.8 | -0.8
COc1cc(NC(=O)c2sc3ncn(CC(=O)N4CCCCC4)c(=O)c3c2C)cc(OC)c1OC | -0.2 | -1.4 | -1.7 | -0.4 | -3.3
CCN(CC)c1ccc2cc(-c3nc4ccccc4n3C)c(=O)oc2c1 | 1.7 | 1.0* | 1.9 | 3.6* | 3.2
CCOc1cc(/C=C(\C#N)c2nc3ccccc3[nH]2)ccc1OC(C)C(=O)O (stereo unspecified) | 1.7 | -0.5 | 0.4 | -0.6 | 1.2
CC(C)c1ccc(N(C(=O)c2ccco2)C(C(=O)NC2CCCC2)c2ccncc2)cc1 (stereo unspecified) | 0.9 | 0.4 | 4.1 | 0.7 | 10.5*
CC(C)n1c(O)c(N=NC(=O)C2COc3ccccc3O2)c2ccccc21 (stereo unspecified) | -0.5 | 1.1* | 3.1 | -0.1 | -1.7
COc1cc(C(=O)N2CCc3ccccc32)c([N+](=O)[O-])cc1OC | 0.7 | 0.8 | 2.7 | -0.1 | 1.2
COc1ccccc1N1C(=O)S/C(=C\c2cccs2)C1=O | -0.8 | 1.0* | 5.4 | -0.4 | 3.9
CSc1nsc(/C=C/Nc2ccc(C)cc2)c1C#N | -0.2 | 2.4* | 6.5* | -0.5 | 1.4
CN(CCCNC(=O)c1cn(C)c2ccc(S(=O)(=O)N(C)C)cc2c1=O)c1ccccc1 | 5.3* | -0.5 | -0.8 | -2.2 | 1.4
COc1cccc(CN2CC(C(=O)NCCc3cn4cccnc4n3)CCC2=O)c1 (stereo unspecified) | 0.6 | -0.7 | -1.9 | 1.1 | -0.7
Cn1c(=O)n(CCOc2ccc([N+](=O)[O-])cc2)c2ccccc21 | 0.6 | -0.8 | -0.2 | -0.1 | 4.6
COc1ccccc1CNC(=O)CSc1nnc2ccc(-c3cccnc3)nn12 | 4.4* | -1.4 | 0.2 | 0.0 | -1.7
COc1ccc(OCC(=O)N2CCc3ccccc32)c([N+](=O)[O-])c1 | 2.0 | 0.2 | 5.6* | 3.6 | 5.0
CC1CCN(c2ccc(C(=O)O)cc2NS(=O)(=O)c2ccc(C(C)(C)C)cc2)CC1 | nt | -0.5 | -1.8 | -0.8 | -3.6
CCOC(=O)[C@]12CCCCC/C=C\1N(CCc1ccc(Cl)cc1)C(=O)[C@H]2CC(=O)N1CCCCC1 | nt | -1.9 | -2.5 | -2.2 | -3.5
O=C(O)c1ccc(C=NNC(=O)c2ccccc2NS(=O)(=O)c2cccs2)cc1 | 2.4 | -1.4 | -0.9 | 3.7* | -1.9
CCOC(=O)C(=CNNc1c(C)csc1C(=O)OC)C(=O)OCC | 0.5 | -0.4 | 6.3* | -0.4 | -0.8
O=C(CN1CCCCC1)N=Nc1c(O)[nH]c2ccccc12 | 2.9 | -0.6 | 2.6 | -0.1 | 0.6
COc1ccc2[nH]c(=O)c(CN(C(=O)c3cccnc3)c3ccccc3C)cc2c1 | 0.9 | -1.7 | 0.9 | -0.5 | -4.9
Cc1ccc(NC(=O)c2cc(C(=O)Nc3ccc(C)cc3)n(C)n2)cc1 | 2.9 | -1.2 | 3.4 | -0.2 | 1.6
CC(=O)/C=C(/C)NC(Cc1c[nH]c2ccccc12)C(=O)O (stereo unspecified) | 0.5 | 0.2 | 2.1 | 0.7 | 2.6
SMILES | DAX1 inh-1 | ssDAF12 agonist | hcDAF-12 act | DAX1 inh-2 | hgDAF12 agonist
O=C(Nc1cccc(-c2nc3ccccc3s2)c1)c1cc(-n2cnnc2)ccc1Cl | -1.2 | nt | nt | nt | nt
CC(C)c1ccc(NC(=O)N2CCc3ccccc3C2)cc1 | -0.5 | -0.8 | 5.8* | 1.7 | 8.3
CN(C)CCCNc1nc2cc(-c3ccc4c(ccn4C)c3)sc2c(=O)n1C | nt | -0.7 | 3.1 | 2.1 | 11.8*
CN(C(=O)COC(=O)c1ccc2c(c1)OCO2)C1CCS(=O)(=O)C1 (stereo unspecified) | 1.2 | -1.3 | -0.2 | 0.0 | -0.5
COc1ccc(N=Nc2c(N)nn(C)c2N)cc1 | 3.9 | 1.2* | 1.0 | 2.6 | 9.5
Cc1cccc(CCNC(=O)CSc2nc3c([nH]2)c(=O)n(C)c(=O)n3C)c1 | nt | -1.1 | -1.8 | 1.1 | 2.4
Cn1c(/C(C#N)=C(\O)c2ccc(Br)s2)nc2ccccc21 | 0.4 | 1.0* | 5.3 | 0.0 | 2.5
COc1ccc(S(=O)(=O)NC(C)C(=O)NCc2ccncc2)cc1C (stereo unspecified) | -0.7 | -0.6 | -1.2 | 0.3 | 0.0
Fc1cccc(Cc2c(-c3ccccc3)nc3c4ccccc4ccn23)c1 | nt | 1.4* | 3.8 | 1.1 | 4.8
COc1ccc(-c2ccnc3ncnn23)cc1 | 0.2 | -0.9 | -0.8 | 0.2 | -2.5
Cc1ccc(CNS(=O)(=O)c2ccc(C)s2)cc1 | -0.1 | -0.6 | -0.1 | 0.1 | -0.1
COc1ccc(O)c(C(=O)c2cnn(-c3ccccc3)c2)c1 | 0.0 | 0.1 | 4.4 | 1.3 | 4.7
COC(=O)[C@]12C[C@H](CC(=O)N3CCCC3)C(=O)N(Cc3ccc4c(c3)OCO4)C1=C[C@H](C(C)(C)C)O[C@@H]2C | nt | -1.3 | -2.0 | -0.9 | -3.1
C[C@@H](/C=C/C(=O)OC(C)(C)C)Sc1ccc(C(C)(C)C)cc1 | nt | -1.6 | -2.0 | 0.4 | 0.3
CN1C(=O)OC2(C)CCc3ccccc3C12C (stereo unspecified) | -1.2 | -1.3 | 0.0 | -0.4 | 3.7
O=C(N/N=C1\CC(c2ccccc2)Oc2ccccc21)c1ccccn1 (stereo unspecified) | 0.0 | -1.2 | 3.7 | 3.8* | 1.0
Cc1ccc(-c2cc(C(F)F)n3ncc(C(=O)N4CCCCC4c4cccnc4)c3n2)cc1 (stereo unspecified) | 4.5* | 0.9 | 5.7* | 0.2 | -1.2
CCOc1cc(C(=O)Nc2cccnc2)cc(OCC)c1OCC | 1.2 | 1.2* | 3.7 | -1.0 | 1.0
Cc1[nH]n(-c2ccccc2)c(=O)c1N=Nc1ccccc1 | 0.6 | 0.8 | 6.0* | 1.0 | 8.0
CCC1CCCCN1CCCNC(=O)c1ccc2nc(N3CCCCC3)sc2c1 (stereo unspecified) | 0.5 | 0.5 | 5.6* | 1.9 | 10.7*
Clc1ccccc1CSc1nc2ccncc2[nH]1 | -0.6 | -0.2 | 3.5 | 2.9 | 12.0*
COC(=O)c1cc2c(c3c4cc(C)ccc4n(S(=O)(=O)c4cccc(C)c4)c13)C(=O)N(Cc1ccc(C(F)(F)F)cc1)C2 | nt | -0.5 | 1.6 | 0.3 | 0.3
CCCC[C@H](C(=O)N(C)c1cccc(OC)c1)[C@@H](O)c1ccc(C(C)=O)cc1 | nt | -0.2 | -3.1 | -1.0 | 2.6
C=CCOC(=O)N1CCN(C(=O)c2ccc3nc(C)n(C4CCCC4)c3c2)CC1 | nt | -1.5 | -1.1 | 0.9 | 0.6
CCOC(=O)N1CCN(S(=O)(=O)c2cc([N+](=O)[O-])c(C)cc2C)CC1 | 0.9 | -1.7 | 0.3 | -0.3 | 1.5
Cc1cn([C@H]2C[C@H](O)[C@@H](CCC(=O)NCCc3cccs3)O2)c(=O)[nH]c1=O | nt | -0.8 | 0.8 | 0.3 | -0.7

Assay outcomes from PubChem BioAssay.
